# Measured values taken from PubChem BioAssay AID1347426 (Functional Genomics Laboratory (NCATS/FGL), 2020).
# The whole screen tested about 31,000 sequences, of which about 1,400 (4.5%) were called active. Only a selection was taken, and actives are over-represented in it overall. Unmarked numbers belong to inactive results.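 Rule for the calls: active = median seed-adjusted z-score above 1 or below -1; inactive = the rest.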
# Assay: Novel Modifiers of Survival Motor Neuron (SMN) Protein: Gene Identification via Genome-wide siRNA Screen;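 note: luminescence tracks full-length SMN protein made from the SMN2 reporter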
# Settings: HEK293T SMN2-luciferase reporter, siRNA knockdown, 72 h; actives lie on both sides
# Description: Spinal muscular atrophy (SMA) is the most common neuromuscular autosomal recessive disorder and one of the leading genetic causes of infant death. SMA results from mutations inducing loss of function or deletion in the survival of motor neuron-1 gene (SMN1), leading to deficiency of the survival motor neuron (SMN) protein. Although a second nearly identical gene, SMN2, is retained in humans, its expression primarily produces an aberrantly spliced isoform that is largely unstable and quickly degraded. We performed a genome-wide RNAi screen using a cell-based reporter assay to identify genes and pathways that modulate SMN protein stability. The screen identified over 200 genes that led to the greatest increase or decrease in luciferase expression.
# Using HEK293T cells stably expressing a luciferase reporter that combines the promoter and splicing based cassettes in tandem with the major portion of the native SMN2 cDNA with luciferase, we performed a genome-wide RNAi screen to identify modulators of SMN protein levels. Luciferase is expressed when full-length SMN protein is generated with luminescence signal proportional to SMN protein levels. Our luciferase-based reporter assay was used to screen Ambion Silencer Select Human Druggable Genome siRNA library (10418 genes, 3 unique siRNAs per gene) using lipid-based reverse transfection.
# Briefly, 1 pmol of each siRNA was spotted to a well of a 384-well plate (Corning, Corning, NY) and 20 microL of serum-free DMEM containing […] of Lipofectamine RNAiMax (Life Technologies, Carlsbad, CA) was then added to each well. Transfected cells were maintained at 37 degrees C in 5% CO2 for 72 hours, 20 microL of ONE-Glo Reagent (Promega) was added to wells for luciferase quantification. Raw luminescence reads were normalized to Ambion(R) Silencer(R) Negative Control #2 siRNA, then log10 transformed. A robust statistical measure of median absolute deviation (MAD) to standardize siRNA activities from each screen. Common Seed Analysis was used to help prioritize clean hits as opposed to those appearing to arise from seed based off-target effects. Candidate modulators were defined as the genes having a MAD score greater than 1.0 or less than -1.0.
row,Sequence,median seed-adjusted z-score
1,GCGGAGAUCAGAUUAGUCATT against NCL,1.33 (active)
2,GCCCAACAAGUGUACGUUUTT against GLIS3,-0.00906
3,CAAUCACUCAGGAACAAAUTT against CHMP6,-1.81 (active)
4,UGAGAUUUCGGAAUCAGAATT against TSPAN31,-1.13 (active)
5,CAGACUUAUUACUAGAUGATT against PRDX5,-0.0386
6,GCAUUAGUCUGACAGUACATT against MRGPRX3,-0.175
7,GCACGAUAUUAUGAUCCAATT against PPAT,-1.51 (active)
8,GACAGUCACUGAGCAUAGATT against PKD1L2,-1.17 (active)
9,GUAAGUCCCUUUAUUCACATT against GFRA4,-1.59 (active)
10,CAACCAAUAUAGAACUUCATT against RBBP5,0.169
11,GUUCAGCACUCAUUAGACATT against ZNF17,0.579
12,UUACUUUCCUAGUAAGCAATT against GNA12,0.598
13,AGGGCUAUCUGGUAUCUGUTT against SNRPF,-2.66 (active)
14,GGAAAUUGCUUACAGGAAATT against ARSJ,-0.0978
15,CGCAGAAGAUGUACCAGUUTT against CDH22,-0.57
16,GGAUACUCUGAUGAAGAUATT against GNAQ,-1.23 (active)
17,CAAGAGUCUCUUUAAGGAATT against ACTL8,0
18,CACGUGCAGAGUGUCGAUATT against EEF1D,0.421
19,GGGACUCAGUACUUCCAUATT against SLC39A8,0.265
20,CGACCAAGAUUAUGGAAUUTT against ADAMTS17,0.257
21,GGAGCUCACUGACGAGAAUTT against POLR2C,-2.95 (active)
22,GCUUGUAGCUCUUAAGGUUTT against PPP2CA,0.731
23,GGACCUGUAUUGGGAACAATT against ASPHD2,-0.719

row,Sequence,median seed-adjusted z-score
1,CAGACAAGCUGAUCCGCAUTT against TGM5,0.0181
2,GCUGAGGACUUUAAUAUCUTT against GPR175,0.245
3,CAGACUACCCUGAUAGUUUTT against FLVCR1,0.197
4,GCAUCAUCCAGAACACGGATT against ARHGEF18,0.586
5,GGGUGUCUGCGAUUAUCUUTT against WDFY1,0.979
6,CGGGAAGAAUCAAAGUCGATT against KRT23,-0.0696
7,GGAUGCUCCAAGUCUGUCATT against GPR179,-0.513
8,CAACCAUCGAGCAAAUGAATT against MAPK1,0
9,CAUGUUAAUUGUUAAGGAUTT against WFDC8,0.0427
10,ACACGGCAUUAAAAAGCUATT against JRK,-0.624
11,GGGUGAAUGCUAUUGAGUUTT against MKRN1,-0.496
12,CAUUCACUUUGACACCAUATT against HSD17B7,0.0836
13,GAACAUUUCCAAGUCUGUATT against YSK4,-0.181
14,CUCUACACCGUGUACAUCATT against CHRM4,-0.856
15,GGCUAUGCAGGUCCACUGUTT against DDR1,-0.166
16,GCAACGGGUUUGGAGUCAATT against KRT75,0.0773
17,CCAUCUUCACUGACGAGCATT against GSC,0.17
18,UCCUCAAGAGUUCACCUAUTT against FCRL2,-0.294
19,GGAAAUUACGGCUACAGAATT against AP1S3,0.153
20,CACUCGAAAUUUUGAAGCATT against CHD4,0.625
21,AAACAAUGGUUUGUGCAAATT against UCRC,-0.93
22,GCAGCAUGAGAAUGUCAAATT against GPD1,0.558
23,GCCUAAUUGCGGAACAUAUTT against ESCO1,0.755

row,Sequence,median seed-adjusted z-score
1,ACAGUGUAUUCAAACAGUATT against NGF,-0.325
2,CAUUAUCUAUUCUAGACAATT against TTC18,-1.15 (active)
3,GCUUCUAAAUGUGAGACGATT against GCNT4,-0.0629
4,GGAUCCUGGUGAUAAGAGATT against QRICH1,-1.04 (active)
5,CCAUCGCCUUGAAGGAGAATT against RNF31,-0.687
6,CCACCUUACUUUCCUGAAUTT against TMEM171,0.278
7,GAUCCUAAAUCAUGACUUATT against COX6B1,-0.706
8,GGGACUAACAUGUACAACATT against PCDH24,0.345
9,GAACUUUCCUGUUACCUUUTT against CD81,0
10,GCUAGUCUUCUGGAAGUUATT against SRPRB,0.000693
11,CUUGUCAAGUACGACCUUATT against NINJ1,-0.061
12,GUCUCGUAGUGUUAUGUCUTT against GBA2,0.143
13,CGACAUCAUCAAUAGACGATT against AQR,-1.56 (active)
14,GUAACUUCCUAUUCACCAATT against EPAS1,-0.166
15,GAUGGAUACCUCUACCUGATT against ZNF593,0.215
16,GCUCCAUCAUCGUUGCAUUTT against SYPL2,0.233
17,GGUUCCGAAUCUAUUCCAATT against PLTP,1.09 (active)
18,GGUACCAACAAAUACGAUATT against INPP5J,0.223
19,CCGUCACUGAAGUCAAUAATT against CACNA1F,0.22
20,CAUCAUCAGUUUUUCGAUUTT against AHCTF1,-0.501
21,CCACCAAAGUUCACCCUGATT against LMNA,-0.409
22,CGAGAAAUCCCACAAGCGATT against NOVA2,0
23,GCAUUGUCCGUCUUCAUCATT against GLP1R,0
